Test results taken from the supplement of paper PMC11732987, “Enantioselective OTUD7B fragment discovery through chemoproteomics screening and high-throughput optimisation” (Communications Chemistry, 2025).

Tests used:
Experiment in all cases: log2 ratio of Biotin-Ahx-Ub-VS probe labelling (fragment/DMSO); higher = less target engagement (more negative = stronger competition), active = hit call of the paper (q ≤ 0.05, log2 ratio ≤ -1)
Settings in all cases: compound concentration: 200 uM; treatment time: 3 h
OTUD6B = target: T1, OTUD6B (UniProt Q8N6M0)
T1 sequence (whole entry): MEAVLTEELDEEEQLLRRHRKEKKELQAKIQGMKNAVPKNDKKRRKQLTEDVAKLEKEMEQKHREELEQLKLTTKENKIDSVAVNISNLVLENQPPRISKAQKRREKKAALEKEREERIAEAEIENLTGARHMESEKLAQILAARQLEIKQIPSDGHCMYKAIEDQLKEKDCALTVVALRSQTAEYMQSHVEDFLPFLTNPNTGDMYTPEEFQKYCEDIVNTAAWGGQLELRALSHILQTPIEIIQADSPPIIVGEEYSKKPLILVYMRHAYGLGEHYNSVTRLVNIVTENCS
Procedure, shortened: (§1)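 HEK293T lysate, 495 µg per sample in Tris/CHAPS/IGEPAL buffer with protease inhibitors, was treated in triplicate with fragment at 200 µM or vehicle for 3 h and then with Biotin-Ahx-Ub-VS at 0.5 µM final for 1 h. Labelled DUBs were NeutrAvidin-enriched, digested with LysC and trypsin, and run by diaPASEF LC-MS/MS. Spectronaut label-free quantities were global-median-normalised, and values are average log2 fragment/vehicle ratios by unpaired t-test on proteins with ≥2 unique peptides.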

OTUD7B = target: T2, OTUD7B (UniProt Q6GQQ9)
T2 sequence (whole entry): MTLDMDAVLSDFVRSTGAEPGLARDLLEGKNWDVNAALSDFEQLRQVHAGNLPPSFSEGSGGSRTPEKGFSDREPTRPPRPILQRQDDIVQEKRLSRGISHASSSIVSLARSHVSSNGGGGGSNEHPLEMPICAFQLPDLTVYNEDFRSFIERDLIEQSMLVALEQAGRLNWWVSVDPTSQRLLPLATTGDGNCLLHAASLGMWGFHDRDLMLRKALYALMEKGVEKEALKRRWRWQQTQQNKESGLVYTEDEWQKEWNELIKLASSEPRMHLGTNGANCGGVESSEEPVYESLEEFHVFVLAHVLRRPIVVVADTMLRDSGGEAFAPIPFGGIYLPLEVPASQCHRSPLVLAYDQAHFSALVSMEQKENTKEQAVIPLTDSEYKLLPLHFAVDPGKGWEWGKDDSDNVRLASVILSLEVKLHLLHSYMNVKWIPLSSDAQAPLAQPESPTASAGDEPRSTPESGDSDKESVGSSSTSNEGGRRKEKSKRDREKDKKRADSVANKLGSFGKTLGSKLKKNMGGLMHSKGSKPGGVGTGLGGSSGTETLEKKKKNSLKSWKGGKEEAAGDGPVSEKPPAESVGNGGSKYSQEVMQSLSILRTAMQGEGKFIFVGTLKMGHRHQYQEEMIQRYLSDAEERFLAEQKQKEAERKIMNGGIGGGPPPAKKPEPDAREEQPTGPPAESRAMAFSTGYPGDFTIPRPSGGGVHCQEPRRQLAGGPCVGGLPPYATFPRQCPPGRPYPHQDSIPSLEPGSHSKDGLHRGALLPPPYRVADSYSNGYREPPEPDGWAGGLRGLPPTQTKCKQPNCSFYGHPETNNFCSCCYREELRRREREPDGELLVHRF
Procedure, shortened: as §1

PRPF8 = PRPF8 (UniProt Q6P2Q9)
Procedure, shortened: as §1

PSMD7 = target: T3, PSMD7 (UniProt P51665)
T3 sequence (whole entry): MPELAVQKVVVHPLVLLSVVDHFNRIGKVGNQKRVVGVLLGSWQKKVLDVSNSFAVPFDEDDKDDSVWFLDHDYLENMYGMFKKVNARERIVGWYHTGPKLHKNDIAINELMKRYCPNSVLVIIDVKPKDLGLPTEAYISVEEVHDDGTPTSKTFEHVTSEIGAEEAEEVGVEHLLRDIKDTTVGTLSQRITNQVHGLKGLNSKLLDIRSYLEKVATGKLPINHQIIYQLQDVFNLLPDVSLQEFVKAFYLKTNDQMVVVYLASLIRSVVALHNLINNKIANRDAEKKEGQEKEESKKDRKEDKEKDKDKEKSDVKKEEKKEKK
Procedure, shortened: as §1

UCHL1 = UCHL1 (UniProt P09936)
Sequence of UCHL1 (P09936 whole entry, looked up): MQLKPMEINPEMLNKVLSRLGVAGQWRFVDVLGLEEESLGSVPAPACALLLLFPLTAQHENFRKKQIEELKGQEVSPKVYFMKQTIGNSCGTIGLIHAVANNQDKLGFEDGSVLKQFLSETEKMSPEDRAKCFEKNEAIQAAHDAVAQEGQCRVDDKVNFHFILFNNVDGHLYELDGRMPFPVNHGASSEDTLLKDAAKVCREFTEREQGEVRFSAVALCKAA
Procedure, shortened: as §1

UCHL3 = target: T4, UCHL3 (UniProt P15374)
T4 sequence (whole entry): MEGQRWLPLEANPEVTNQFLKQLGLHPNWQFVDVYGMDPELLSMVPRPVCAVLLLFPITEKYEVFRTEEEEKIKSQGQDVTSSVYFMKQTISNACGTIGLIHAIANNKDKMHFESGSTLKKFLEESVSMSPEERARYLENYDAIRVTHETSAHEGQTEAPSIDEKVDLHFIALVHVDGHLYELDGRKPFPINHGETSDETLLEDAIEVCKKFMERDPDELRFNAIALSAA
Procedure, shortened: as §1

UCHL5 = target: T5, UCHL5 (UniProt Q9Y5K5)
T5 sequence (whole entry): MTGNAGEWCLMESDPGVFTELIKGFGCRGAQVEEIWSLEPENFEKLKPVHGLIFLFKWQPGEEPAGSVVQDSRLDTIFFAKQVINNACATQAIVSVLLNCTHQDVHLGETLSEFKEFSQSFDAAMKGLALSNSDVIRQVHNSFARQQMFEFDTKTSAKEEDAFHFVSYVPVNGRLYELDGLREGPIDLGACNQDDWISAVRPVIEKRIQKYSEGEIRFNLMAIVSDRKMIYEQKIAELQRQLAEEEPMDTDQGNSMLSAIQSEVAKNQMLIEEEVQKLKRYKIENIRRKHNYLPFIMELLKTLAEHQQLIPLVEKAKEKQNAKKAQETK
Procedure, shortened: as §1

USP10 = USP10 (UniProt Q14694)
Sequence of USP10 (Q14694 whole entry): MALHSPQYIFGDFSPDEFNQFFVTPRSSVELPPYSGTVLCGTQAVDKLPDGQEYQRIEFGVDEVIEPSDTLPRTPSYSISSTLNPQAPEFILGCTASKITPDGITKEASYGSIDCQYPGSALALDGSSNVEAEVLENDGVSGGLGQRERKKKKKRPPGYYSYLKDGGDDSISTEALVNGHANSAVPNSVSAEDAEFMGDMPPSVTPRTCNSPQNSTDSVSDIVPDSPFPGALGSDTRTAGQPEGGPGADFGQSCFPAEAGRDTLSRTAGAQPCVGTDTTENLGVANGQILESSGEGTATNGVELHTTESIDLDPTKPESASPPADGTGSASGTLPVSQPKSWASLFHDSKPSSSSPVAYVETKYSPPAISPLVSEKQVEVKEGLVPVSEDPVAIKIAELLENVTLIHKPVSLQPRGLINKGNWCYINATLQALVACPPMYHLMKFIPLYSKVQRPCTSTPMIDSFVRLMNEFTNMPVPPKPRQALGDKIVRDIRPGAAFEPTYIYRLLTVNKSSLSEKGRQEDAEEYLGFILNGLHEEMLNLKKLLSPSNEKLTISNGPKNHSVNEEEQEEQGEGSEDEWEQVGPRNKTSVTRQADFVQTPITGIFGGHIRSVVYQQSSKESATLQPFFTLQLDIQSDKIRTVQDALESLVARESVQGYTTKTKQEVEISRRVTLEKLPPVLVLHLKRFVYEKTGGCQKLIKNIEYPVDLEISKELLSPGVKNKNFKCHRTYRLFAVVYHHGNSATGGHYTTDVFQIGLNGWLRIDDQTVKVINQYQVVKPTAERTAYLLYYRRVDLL
Procedure, shortened: as §1

USP15 = target: T6, USP15 (UniProt Q9Y4E8)
T6 sequence (whole entry): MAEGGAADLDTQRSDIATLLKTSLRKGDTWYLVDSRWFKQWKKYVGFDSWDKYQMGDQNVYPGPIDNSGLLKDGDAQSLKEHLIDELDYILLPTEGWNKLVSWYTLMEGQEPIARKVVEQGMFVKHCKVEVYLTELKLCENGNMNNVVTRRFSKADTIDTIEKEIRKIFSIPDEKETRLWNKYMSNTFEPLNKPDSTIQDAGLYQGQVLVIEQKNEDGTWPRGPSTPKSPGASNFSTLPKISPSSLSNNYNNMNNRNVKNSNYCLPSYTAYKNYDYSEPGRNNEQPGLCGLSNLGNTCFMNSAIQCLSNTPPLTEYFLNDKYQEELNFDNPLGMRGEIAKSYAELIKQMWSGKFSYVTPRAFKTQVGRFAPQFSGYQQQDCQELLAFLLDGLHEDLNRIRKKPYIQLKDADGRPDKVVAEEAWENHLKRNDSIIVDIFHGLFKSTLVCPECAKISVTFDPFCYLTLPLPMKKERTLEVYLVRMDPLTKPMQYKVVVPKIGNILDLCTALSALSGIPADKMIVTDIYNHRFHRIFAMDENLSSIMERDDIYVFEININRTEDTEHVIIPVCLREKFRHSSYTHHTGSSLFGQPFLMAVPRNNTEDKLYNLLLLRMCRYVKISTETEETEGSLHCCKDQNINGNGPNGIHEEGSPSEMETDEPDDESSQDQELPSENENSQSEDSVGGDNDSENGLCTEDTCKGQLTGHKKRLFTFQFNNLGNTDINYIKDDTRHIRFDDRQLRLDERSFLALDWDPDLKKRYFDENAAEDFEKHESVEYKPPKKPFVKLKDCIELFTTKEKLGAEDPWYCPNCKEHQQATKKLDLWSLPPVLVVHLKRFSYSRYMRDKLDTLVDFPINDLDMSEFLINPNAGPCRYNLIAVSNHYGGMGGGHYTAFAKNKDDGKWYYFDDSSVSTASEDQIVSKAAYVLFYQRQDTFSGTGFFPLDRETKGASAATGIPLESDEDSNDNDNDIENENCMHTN
Procedure, shortened: as §1

Measured: log2 ratio of Biotin-Ahx-Ub-VS probe labelling

COc1cc(Cl)c(C)cc1NC(=O)CCl
inactive: OTUD6B -0.418 | OTUD7B -0.345 | PRPF8 -0.193 | PSMD7 -0.352 | UCHL3 0.146 | UCHL5 -0.348 | USP10 -0.183 | USP15 -0.24
active: UCHL1 -1.57
